The text below walks through data of PubChem BioAssay AID1347074 (Center for Chemical Genomics, University of Michigan, 2019).

Molecules are shown by their SMILES. In all, about 47,000 compounds went through this assay and about 2,800 (6%) were called active. No stated cut-off is given here; in the data, active means z-score above about 3 (passing the limit was not always enough); inactive means the rest. Only a selection was taken, and actives are over-represented in it overall.

The target of this test is Endoribonuclease Dicer (Homo sapiens) (UniProt Q9UPY3). The test is described as follows: Dicer cleavage of pre-miR-21 blockers – biochemical, cat-ELCCA, chemiluminescence, primary screen (AID 1347074).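 Further: plate controls were vehicle for no effect and no enzyme for full effect; higher signal means more uncleaved substrate so more Dicer inhibition.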 The conditions noted are these: cat-ELCCA pre-miR-21 Dicer processing, at 25 µM, hits give high values.
Endoribonuclease Dicer (Homo sapiens), sequence (Q9UPY3 whole entry, looked up): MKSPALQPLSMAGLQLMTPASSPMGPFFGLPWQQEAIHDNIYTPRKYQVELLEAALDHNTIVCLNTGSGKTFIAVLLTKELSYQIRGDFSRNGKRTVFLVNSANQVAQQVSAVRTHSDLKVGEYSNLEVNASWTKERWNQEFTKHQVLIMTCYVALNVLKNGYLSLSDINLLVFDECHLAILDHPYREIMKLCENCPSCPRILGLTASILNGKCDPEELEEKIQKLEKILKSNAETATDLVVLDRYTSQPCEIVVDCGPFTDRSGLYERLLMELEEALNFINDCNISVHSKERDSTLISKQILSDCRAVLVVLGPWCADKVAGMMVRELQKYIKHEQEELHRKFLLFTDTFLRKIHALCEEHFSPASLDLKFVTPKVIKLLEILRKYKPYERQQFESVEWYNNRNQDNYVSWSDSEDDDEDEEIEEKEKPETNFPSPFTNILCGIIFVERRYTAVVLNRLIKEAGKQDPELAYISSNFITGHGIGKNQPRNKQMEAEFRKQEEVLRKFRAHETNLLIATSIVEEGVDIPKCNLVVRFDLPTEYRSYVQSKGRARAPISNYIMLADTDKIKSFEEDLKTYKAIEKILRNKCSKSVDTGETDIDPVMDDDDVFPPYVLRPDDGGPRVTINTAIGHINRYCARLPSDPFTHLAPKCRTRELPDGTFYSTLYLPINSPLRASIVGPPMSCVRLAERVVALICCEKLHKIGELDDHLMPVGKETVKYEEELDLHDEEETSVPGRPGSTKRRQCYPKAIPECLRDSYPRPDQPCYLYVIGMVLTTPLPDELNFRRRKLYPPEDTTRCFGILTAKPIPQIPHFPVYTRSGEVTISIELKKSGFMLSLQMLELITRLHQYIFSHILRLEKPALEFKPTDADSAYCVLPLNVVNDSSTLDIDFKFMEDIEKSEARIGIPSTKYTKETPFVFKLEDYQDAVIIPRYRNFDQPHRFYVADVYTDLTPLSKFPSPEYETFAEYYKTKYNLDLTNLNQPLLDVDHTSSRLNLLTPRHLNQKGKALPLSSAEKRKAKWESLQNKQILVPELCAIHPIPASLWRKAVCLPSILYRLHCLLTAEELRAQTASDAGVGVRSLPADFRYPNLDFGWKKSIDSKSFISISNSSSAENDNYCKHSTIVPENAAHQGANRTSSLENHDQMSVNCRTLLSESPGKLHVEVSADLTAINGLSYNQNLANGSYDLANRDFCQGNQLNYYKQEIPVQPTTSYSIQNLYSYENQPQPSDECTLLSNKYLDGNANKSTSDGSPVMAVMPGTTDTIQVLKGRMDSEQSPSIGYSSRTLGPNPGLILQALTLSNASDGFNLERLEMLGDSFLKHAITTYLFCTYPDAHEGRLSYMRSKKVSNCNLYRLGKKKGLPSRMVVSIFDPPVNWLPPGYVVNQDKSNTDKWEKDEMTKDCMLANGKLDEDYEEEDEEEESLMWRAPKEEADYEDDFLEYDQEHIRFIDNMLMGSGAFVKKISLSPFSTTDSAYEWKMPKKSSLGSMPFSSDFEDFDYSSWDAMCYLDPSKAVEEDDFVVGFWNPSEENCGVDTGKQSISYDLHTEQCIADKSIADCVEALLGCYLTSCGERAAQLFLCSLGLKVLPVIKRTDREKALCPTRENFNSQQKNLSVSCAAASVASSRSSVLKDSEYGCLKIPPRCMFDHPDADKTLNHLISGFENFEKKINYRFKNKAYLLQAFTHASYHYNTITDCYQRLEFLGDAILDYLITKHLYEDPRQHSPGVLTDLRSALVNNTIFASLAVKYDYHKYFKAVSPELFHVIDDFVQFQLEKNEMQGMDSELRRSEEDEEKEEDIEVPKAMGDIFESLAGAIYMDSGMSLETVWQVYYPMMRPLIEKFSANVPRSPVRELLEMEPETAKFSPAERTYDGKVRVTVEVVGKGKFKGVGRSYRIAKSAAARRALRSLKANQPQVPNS
For the compound `Cc1cc(C)c2c(n1)sc1c(=O)n(/N=C/c3ccc4c(c3)OCO4)c(C)nc12`, the z-score is -0.06 (inactive).
On to `CNC(=O)NC(=O)CSc1ncnc2sc(-c3ccccc3)cc12`, for which the z-score is -1.14 (inactive).
For `O=c1c2c(-c3ccc(Cl)cc3)csc2nc2c3ccccc3c(N3CCN(CCO)CC3)nn12`, the z-score was -0.37 (inactive).
Next, `NC1=NC(c2cc(F)cc(F)c2)n2c(nc3ccccc32)N1` (stereo not given): -1.88 (inactive); `CC(C)(C)c1ccc(C(=O)Nc2cc(C#N)c3sc4ccccc4n3c2=O)cc1`: -0.68 (inactive).
Take `CN(C)c1ccc(C2/C(=C(/O)c3ccccc3)C(=O)C(=O)N2CCO)cc1` (stereo not given): the z-score is -1.23 (inactive).
On to `CC(C)(C)C(=O)Nc1ccncc1C(=O)O`, for which the z-score is -4.04 (inactive).
In the case of `Cc1cc(C)nc(N2CCN(c3ncnc4sc5c(c34)CCCC5)CC2)n1`, the z-score is 5.88 (inactive).
For `CCSCCOC(=O)C1=C(C)NC2=C(C(=O)CC(c3cccs3)C2)C1c1ccsc1` (stereo not given), the z-score was 1.85 (inactive).
In the case of `COc1ccc(Nc2nc3ccccc3nc2NS(=O)(=O)c2ccccc2)cc1OC`, the z-score is 1.78 (inactive).
For `Cn1c(N2CCCCC2)nc2c1c(=O)n(Cc1ccc(Cl)cc1Cl)c(=O)n2C`, the z-score is -1.04 (inactive).
As for `O=C1CC(N2CCN(c3cccc(Cl)c3)CC2)C(=O)N1c1cccc(Cl)c1` (stereo not given), the z-score is 0.79 (inactive).
In the case of `CC1=C(C(=O)OC2CCCCC2)C(c2cccnc2)C2=C(CCCC2=O)N1` (stereo not given), the z-score is -0.48 (inactive).
As for `CCS(=O)(=O)n1nc(-c2ccc(OC)cc2)nc1SC`, the z-score is 3.58 (active).
Consider `Cc1cc(C)c(C(=O)NC(=O)Nc2c(Cl)cc(Cl)cc2Cl)c(C)c1`, for which the z-score is 0.37 (inactive).
On to `CSc1sc(C(=O)NNC(=S)Nc2ccccc2Cl)c2c1C(O)CCC2` (stereo not given), for which the z-score was 6.52 (active).
On to `CCOC(=O)c1c(NC(=O)C2CCCN2S(=O)(=O)c2ccccc2)sc(C)c1C` (stereo not given), for which the z-score was 42.8 (inactive).
With `CCOC(=O)c1nnn2c1nc(N1CCN(c3ccccc3)CC1)c1ccccc12`, the z-score was 0.67 (inactive).
Next, `Cc1ccc(OS(=O)(=O)c2ccc(F)cc2)c([N+](=O)[O-])n1`: -1.06 (inactive); `COc1ccc(Cl)cc1NC(=O)CSc1nc2ncccc2[nH]1`: 3.45 (active).
In the case of `O=C(O/N=C(/Cc1ccccc1)C(F)(F)F)c1ccc(Cl)cc1`, the z-score is -0.11 (inactive).
Consider `Cc1cccc(NC(c2ccc3c(c2)OCO3)c2ccc3ccc(C)nc3c2O)n1` (stereo not given), for which the z-score is 1.45 (inactive).
`Nc1cccc2c(S(=O)(=O)N3CCCCC3)cccc12`: the z-score was -1.6 (inactive).
Consider `C=C1c2c(Cl)ccc(O)c2C(O)=C2C(=O)[C@]3(O)C(O)=C(C(N)=O)C(=O)[C@@H](N(C)C)[C@@H]3[C@@H](O)C12` (stereo not given in full), for which the z-score was 15.5 (active).
Next, `COc1ccc(-c2cc(C(F)(F)F)nc(SCC(=O)NC3CC3)n2)cc1OC`: -0.37 (inactive); `CC(C)OC(=O)C1C(=O)CC(C)(O)C(C(=O)OC(C)C)C1c1ccc(Br)cc1` (stereo not given): -1.31 (inactive); `S=c1nn[nH]n1-c1ccc(Cl)cc1Cl`: -0.38 (inactive).
Turning to `COc1ccc(S(=O)(=O)N(C(=O)c2ccncc2)c2ccc3oc(=O)sc3c2)cc1OC`, the z-score is 3.3 (active).
Next, `O=C(O)CCCC(=O)Nc1ccc2c(c1)OCCO2`: -0.36 (inactive); `Cc1cccc(Cl)c1N=C(N)N=C(N)N`: 1.97 (inactive).
Consider `Cc1nc2ccccc2n1C1CC(=O)N(c2ccccc2)C1=O` (stereo not given), for which the z-score is 0.3 (inactive).
With `Nc1cc(-c2ccccc2)nn1-c1ccccc1`, the z-score is -0.41 (inactive).
As to `Cc1[nH]nc(NCc2ccccc2)c1[N+](=O)[O-]`, the z-score is -1.14 (inactive).
As to `CCCN1C(=O)C2(/C(=C(/O)c3ccc(F)cc3)C(=O)C(=O)N2CCCN(C)C)c2ccccc21` (stereo not given), the z-score is -0.34 (inactive).
Consider `COc1ccc(C2=Nc3ccccc3SC(c3ccc(OC)c(O)c3)C2)c(O)c1` (stereo not given), for which the z-score was -0.56 (inactive).
As for `CC(C)OC(=O)C1C(=O)CC(C)(O)C(C(=O)OC(C)C)C1c1ccc(O)cc1` (stereo not given), the z-score is -0.2 (inactive).
On to `CN(C)/C=C1\C(=O)c2ccc(Cl)cc2N(Cc2c(F)cccc2Cl)S1(=O)=O`, for which the z-score is -0.82 (inactive).
Consider `Cc1ccc2nsnc2c1S(=O)(=O)Nc1ccc(Br)cc1`, for which the z-score was 5.39 (active).
Next, `CC1=C(C(=O)Nc2ccccc2)C(c2cccs2)C(C#N)=C(SCC(=O)O)N1` (stereo not given): 0.54 (inactive); `COC(=O)c1cc(OC)c(OC)cc1N1C(=O)c2ccccc2C1=O`: 0.34 (inactive).
Turning to `COc1ccc(NC(=O)NCc2c(-c3ccccc3)noc2C)cc1OC1CCCC1`, the z-score was -0.22 (inactive).
Turning to `O=c1oc2ccccc2c2c1ncn2CCCN1CCOCC1`, the z-score is 0.33 (inactive).
As to `c1coc(CNc2ncnc3ccccc23)c1`, the z-score is -1.16 (inactive).
`O=C1c2ccc3c4c(ccc(c24)C(=O)N1c1ccccc1)C(=O)N(c1ccccc1)C3=O`: the z-score is -0.71 (inactive).
Turning to `FC(F)(F)c1nc(-c2ccccc2)ncc1-c1nnnn1-c1ccccc1`, the z-score was 3.06 (active).
As for `CCOC(=O)c1c(N/N=C\c2ccccc2O)n[nH]c1C`, the z-score was 1.01 (inactive).
Next, `Nc1c(C(=O)NNC(=S)Nc2ccccc2)cnn1-c1ccccc1`: 3.4 (active); `CCOC(=O)c1c(NC(=O)c2sc3nc(C)cc(COC)c3c2N)sc2c1CCCC2`: -1.64 (inactive).
For the compound `NC(=O)c1c(NC(=O)CSc2nc3ccccc3o2)sc2c1CCC2`, the z-score is 0.14 (inactive).
Regarding `Cc1cccc(Nc2nc(-c3ccccc3)cs2)n1`, the z-score was 3.09 (active).
Next, `Clc1ccc(Cn2c(-c3ccco3)nc3ccccc32)cc1`: 2.46 (inactive).
As to `c1ccc(-c2oc3ncn4nc(-c5ccccn5)nc4c3c2-c2ccccc2)cc1`, the z-score was -0.36 (inactive).
As to `Cc1c(C)c(C)c(CSCC(=O)N/N=C/C=C/c2ccccc2)c(C)c1C`, the z-score was 1.61 (inactive).
Turning to `C/C(=N\NS(=O)(=O)c1ccc(Cl)cc1)c1cc(-c2ccccc2)no1`, the z-score is -0.51 (inactive).
Turning to `COC(=O)CCS(=O)(=O)c1ccc2ccccc2c1`, the z-score is 1.34 (inactive).
Take `O=c1[nH]c(SCc2ccccc2)nnc1-c1ccccc1`: the z-score was 0.5 (inactive).
Regarding `Cc1nc2cc(NCc3ccccn3)ccc2n1C`, the z-score is 3.02 (active).
Next, `Cc1sc2nc3n(c(=O)c2c1C)N=C(c1cccs1)CS3`: 1.1 (inactive); `CCOc1cc(C)c(S(=O)(=O)NCc2ccccn2)cc1C`: 0.63 (inactive).
For `NS(=O)(=O)c1ccc2c(c1)OCCO2`, the z-score is -0.87 (inactive).
Turning to `CCOC(=O)c1c(NC(=O)c2cc3ccccc3o2)sc(C)c1C`, the z-score is 0.8 (inactive).
`COC(=O)c1ccccc1-c1c2ccc(=O)cc-2oc2cc(O)ccc12`: the z-score is 7.57 (active).
On to `Nc1ccc(/C=C/c2nc3ccccc3[nH]2)cc1`, for which the z-score was 4.8 (active).
As for `CC12c3ccccc3C(c3ccccc31)C1C(=O)N(c3ccc(C(=O)O)cc3)C(=O)C12` (stereo not given), the z-score is 0.79 (inactive).
Consider `Cc1ccc(S(=O)(=O)Nc2ccc(F)cc2NS(=O)(=O)c2ccc(C)cc2)cc1`, for which the z-score was 15.1 (active).
Regarding `COC(=O)c1ccc(/C=C/c2nc3cc(C)c(C)cc3o2)cc1`, the z-score was -0.26 (inactive).
Next, `CCOC(=O)c1sc(SC)c(-c2ccccc2)c1N`: 11.5 (active).
As for `COc1cc(C(=O)NCC2CCCO2)c(OC)cc1C(=O)NCC1CCCO1` (stereo not given), the z-score was 1.74 (inactive).
Turning to `CN(C)c1ccc(C(=S)c2ccc(N(C)C)cc2)cc1`, the z-score was 0.42 (inactive).
With `CC(C)OC(=O)Cn1nc(C(F)(F)F)c2c1CCCC2`, the z-score was 0.31 (inactive).
Turning to `N#Cc1ccsc1N1C(=O)c2ccccc2C1=O`, the z-score was 0.31 (inactive).
Take `Cc1cc(NC(=O)CC(CC(=O)O)c2ccccc2)n(C)n1` (stereo not given): the z-score was -1.02 (inactive).
As to `CCCc1n(CC(O)COc2ccc(C)cc2)c2ccccc2[n+]1C` (stereo not given), the z-score is -0.91 (inactive).
In the case of `O=C1COCC(=O)N1c1ccc(F)cc1F`, the z-score is 2.81 (inactive).
As for `O=C1CC(c2nc3ccccc3n2Cc2ccc(F)cc2)CN1c1ccccc1` (stereo not given), the z-score was 5.55 (active).
Next, `CCOC(=O)N1CCc2c(sc3c2C(=O)NC(c2ccccc2F)N3)C1` (stereo not given): 1.08 (inactive); `O=C(O)c1ccccc1/C=N/Nc1cc(Cl)ccc1Cl`: 5.07 (active).
In the case of `O=C(Nc1cccc(C(F)(F)F)c1)Nc1ccccc1SCc1ccc(Cl)cc1`, the z-score was -1.32 (inactive).
Next, `CCCCn1nnc2sc3c(c2c1=O)CCCC3`: -0.96 (inactive); `Cc1ccc(C2CC(C(F)(F)F)n3ncc(C(=O)N(C)Cc4cn(C)nc4C)c3N2)cc1` (stereo not given): -1.27 (inactive); `COC(=O)C(C)N(C#N)c1nc(N(C)C)nc(N(C)C)n1` (stereo not given): 5.93 (active).
`O=C(Nc1cccc(F)c1)c1sc2ccccc2c1Cl`: the z-score is 4.06 (active).
As to `O=S(=O)(c1ccc(C2Nc3ccc(Cl)cc3C3C=CCC32)cc1)N1CCOCC1` (stereo not given), the z-score was -0.43 (inactive).
Next, `CCOC(=O)c1c(C)n(CCOc2ccc(F)cc2)c2ccc(O)cc12`: 4.76 (active); `Cc1cc(C)c2c(c1)-c1cc(C)nn1C(c1ccc(O)cc1)N2` (stereo not given): 2.1 (inactive); `Cn1c(CSc2cccs2)nnc1SCc1c(Cl)cccc1Cl`: 0.02 (inactive).
On to `O=C1C(=O)N(CCCn2ccnc2)C(c2ccncc2)/C1=C(\O)c1ccc(Cl)cc1` (stereo not given), for which the z-score was 1.19 (inactive).
For `O=C(NC(=S)Nc1nc(-c2ccc(Cl)cc2)cs1)C1CC1`, the z-score is 1.34 (inactive).
Regarding `COc1cc(/C=C2/N=C(c3ccccc3)N(C)C2=O)cc(OC)c1OC`, the z-score was 2.54 (inactive).
Take `N#CC1=C(N)Oc2ccc3ccccc3c2C1c1ccc(F)cc1` (stereo not given): the z-score was -0.03 (inactive).
As to `c1ccc(Nc2ncnc3sc(-c4ccccc4)cc23)cc1`, the z-score was 0.51 (inactive).
With `COc1ccc(-c2cc(C(F)(F)F)nc(SCC(=O)NC3CCCC3)n2)cc1OC`, the z-score was 1.64 (inactive).
For `C=CCOc1ccc(C2c3c(oc4ccccc4c3=O)C(=O)N2c2ccc(C)cn2)cc1` (stereo not given), the z-score was 0.29 (inactive).
Consider `CN1c2ccc(Cl)cc2C(C)(C)C12C=Nc1c(ccc3ccccc13)O2` (stereo not given), for which the z-score was -0.52 (inactive).
Regarding `COc1ccc(S(=O)(=O)N2CCCCC2)cc1Br`, the z-score is 4.32 (active).
With `Cc1ccc(-n2c(C)nc3sc4c(c3c2=O)CCC(C)C4)cc1` (stereo not given), the z-score is -0.76 (inactive).
Turning to `CN(C)c1ccc(NC(=O)C(=O)NCCO)cc1`, the z-score is 3.85 (active).
Consider `S=C(N/N=C/c1ccc(Cl)cc1)Nc1cc(Cl)ccc1Cl`, for which the z-score was -0.45 (inactive).
Consider `COc1ccc2cccc(OC)c2n1`, for which the z-score is -1.05 (inactive).
For the compound `O=C1OC2(CCCCC2)OC1c1ccccc1` (stereo not given), the z-score was 3.75 (active).
